Molecular target: Rho-associated protein kinase 2 (Homo sapiens) (UniProt O75116)
Settings: at 10 µM

Sequence of Rho-associated protein kinase 2 (Homo sapiens) (O75116 whole entry, looked up): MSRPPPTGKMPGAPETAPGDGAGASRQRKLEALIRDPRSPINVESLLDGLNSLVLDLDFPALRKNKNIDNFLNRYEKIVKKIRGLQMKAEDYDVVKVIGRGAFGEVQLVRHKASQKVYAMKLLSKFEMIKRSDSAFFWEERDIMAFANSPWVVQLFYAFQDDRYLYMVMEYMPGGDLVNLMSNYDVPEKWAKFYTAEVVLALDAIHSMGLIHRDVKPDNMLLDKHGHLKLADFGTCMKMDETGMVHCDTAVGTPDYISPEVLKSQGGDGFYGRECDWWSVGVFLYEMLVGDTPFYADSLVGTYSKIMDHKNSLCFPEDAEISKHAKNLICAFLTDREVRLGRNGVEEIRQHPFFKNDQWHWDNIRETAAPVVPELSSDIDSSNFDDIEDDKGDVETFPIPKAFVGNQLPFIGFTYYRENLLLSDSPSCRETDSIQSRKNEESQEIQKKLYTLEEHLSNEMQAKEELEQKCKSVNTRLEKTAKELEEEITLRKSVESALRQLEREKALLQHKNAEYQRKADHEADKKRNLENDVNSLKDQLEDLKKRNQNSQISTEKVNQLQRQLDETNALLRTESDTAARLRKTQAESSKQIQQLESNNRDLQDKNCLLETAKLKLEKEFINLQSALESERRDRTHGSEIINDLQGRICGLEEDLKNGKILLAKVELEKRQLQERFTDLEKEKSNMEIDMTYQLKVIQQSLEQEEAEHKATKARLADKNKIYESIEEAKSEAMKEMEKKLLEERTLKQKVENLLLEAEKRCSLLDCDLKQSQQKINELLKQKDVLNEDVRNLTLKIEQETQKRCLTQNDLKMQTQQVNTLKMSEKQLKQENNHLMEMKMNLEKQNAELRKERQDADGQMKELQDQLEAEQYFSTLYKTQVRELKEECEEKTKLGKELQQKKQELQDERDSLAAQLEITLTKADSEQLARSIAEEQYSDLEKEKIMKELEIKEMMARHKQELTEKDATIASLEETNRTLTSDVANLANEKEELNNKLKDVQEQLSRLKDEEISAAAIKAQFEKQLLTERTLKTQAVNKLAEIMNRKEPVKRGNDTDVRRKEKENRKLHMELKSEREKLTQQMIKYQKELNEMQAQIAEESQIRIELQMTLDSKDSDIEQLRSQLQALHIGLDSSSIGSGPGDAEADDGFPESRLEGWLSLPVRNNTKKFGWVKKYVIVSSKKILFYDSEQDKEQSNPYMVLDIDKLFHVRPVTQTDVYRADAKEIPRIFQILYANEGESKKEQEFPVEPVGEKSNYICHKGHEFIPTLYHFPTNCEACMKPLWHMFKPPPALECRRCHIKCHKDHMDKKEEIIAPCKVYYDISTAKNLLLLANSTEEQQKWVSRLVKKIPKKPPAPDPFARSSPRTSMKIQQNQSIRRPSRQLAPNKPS

**Q.** With c1cc(-c2cnn3cc(-c4ccc(OCCN5CCCCC5)cc4)cnc23)ccn1 as the compound, how does the residual activity read?
**A.** 40%

**Q.** Which residual activity does the source give for COc1cc(OC)c(/C=C2\C(=O)Nc3ccccc32)c(OC)c1 here?
**A.** 92%

**Q.** For CCn1cnc2c(Nc3cccc(Cl)c3)nc(N[C@@H]3CCCC[C@@H]3N)nc21, which residual activity is on record?
**A.** 53%

**Q.** COC(=O)[C@@]1(O)C[C@H]2O[C@]1(C)n1c3ccccc3c3c4c(c5c6ccccc6n2c5c31)C(=O)NC4 was tested. Which residual activity did it give?
**A.** 2%

**Q.** Which residual activity does the source give for COc1ccc2c(c1)/C(=C/c1cnc[nH]1)C(=O)N2 here?
**A.** 36%

**Q.** CO[C@H]1[C@@H](OC)C[C@H](C)[C@@H](OC)C2=CC(=O)C=C(NC(=O)/C(C)=C/C=C/[C@H](OC)[C@@H](OC(N)=O)/C(C)=C/[C@@H]1C)C2=O was tested. Which residual activity did it give?
**A.** 80%

**Q.** Which residual activity does the source give for O=C1Nc2ccc3ncsc3c2/C1=C/c1c[nH]cn1 here?
**A.** 1%

**Q.** C[S+]([O-])c1ccc(-c2nc(-c3ccc(F)cc3)c(-c3ccncc3)[nH]2)cc1 (configuration not stated) was tested. Which residual activity did it give?
**A.** 100%

**Q.** O=S(=O)(NCCNC/C=C/c1ccc(Br)cc1)c1cccc2cnccc12 was tested. Which residual activity did it give?
**A.** 0%

**Q.** Which residual activity does the source give for O=[N+]([O-])/C=C/c1ccc2c(c1)OCO2 here?
**A.** 79%

**Q.** With COc1ccc2c(c[n+](C)c3c4cc5c(cc4ccc23)OCO5)c1OC as the compound, how does the residual activity read?
**A.** 82%

**Q.** With N/C(=N\[N+](=O)[O-])N/N=C\c1ccc(-c2cccc([N+](=O)[O-])c2)o1 as the compound, how does the residual activity read?
**A.** 98%

**Q.** Which residual activity does the source give for COc1cc2nccc(Oc3ccc(NC(=O)Nc4cc(C)on4)c(Cl)c3)c2cc1OC here?
**A.** 51%

**Q.** For COc1cc2ncnc(Nc3ccc(OCc4ccccc4)cc3)c2cc1OC, which residual activity is on record?
**A.** 97%

**Q.** Which residual activity does the source give for O=c1[nH]c2ccccc2n1C1CCN(Cc2ccc(-c3nc4cc5[nH]cnc5cc4nc3-c3ccccc3)cc2)CC1 here?
**A.** 74%

**Q.** For CC(C)[C@H](CO)Nc1nc(Nc2cccc(Cl)c2)c2ncn(C(C)C)c2n1, which residual activity is on record?
**A.** 76%

**Q.** How did the residual activity turn out when CCc1nc(-c2ccc(OC)cc2)[nH]c1-c1ccncc1 was run?
**A.** 82%

Molecular target: Proto-oncogene tyrosine-protein kinase receptor Ret (Homo sapiens) (UniProt P07949)
Settings: at 1 µM

Sequence of Proto-oncogene tyrosine-protein kinase receptor Ret (Homo sapiens) (P07949 whole entry): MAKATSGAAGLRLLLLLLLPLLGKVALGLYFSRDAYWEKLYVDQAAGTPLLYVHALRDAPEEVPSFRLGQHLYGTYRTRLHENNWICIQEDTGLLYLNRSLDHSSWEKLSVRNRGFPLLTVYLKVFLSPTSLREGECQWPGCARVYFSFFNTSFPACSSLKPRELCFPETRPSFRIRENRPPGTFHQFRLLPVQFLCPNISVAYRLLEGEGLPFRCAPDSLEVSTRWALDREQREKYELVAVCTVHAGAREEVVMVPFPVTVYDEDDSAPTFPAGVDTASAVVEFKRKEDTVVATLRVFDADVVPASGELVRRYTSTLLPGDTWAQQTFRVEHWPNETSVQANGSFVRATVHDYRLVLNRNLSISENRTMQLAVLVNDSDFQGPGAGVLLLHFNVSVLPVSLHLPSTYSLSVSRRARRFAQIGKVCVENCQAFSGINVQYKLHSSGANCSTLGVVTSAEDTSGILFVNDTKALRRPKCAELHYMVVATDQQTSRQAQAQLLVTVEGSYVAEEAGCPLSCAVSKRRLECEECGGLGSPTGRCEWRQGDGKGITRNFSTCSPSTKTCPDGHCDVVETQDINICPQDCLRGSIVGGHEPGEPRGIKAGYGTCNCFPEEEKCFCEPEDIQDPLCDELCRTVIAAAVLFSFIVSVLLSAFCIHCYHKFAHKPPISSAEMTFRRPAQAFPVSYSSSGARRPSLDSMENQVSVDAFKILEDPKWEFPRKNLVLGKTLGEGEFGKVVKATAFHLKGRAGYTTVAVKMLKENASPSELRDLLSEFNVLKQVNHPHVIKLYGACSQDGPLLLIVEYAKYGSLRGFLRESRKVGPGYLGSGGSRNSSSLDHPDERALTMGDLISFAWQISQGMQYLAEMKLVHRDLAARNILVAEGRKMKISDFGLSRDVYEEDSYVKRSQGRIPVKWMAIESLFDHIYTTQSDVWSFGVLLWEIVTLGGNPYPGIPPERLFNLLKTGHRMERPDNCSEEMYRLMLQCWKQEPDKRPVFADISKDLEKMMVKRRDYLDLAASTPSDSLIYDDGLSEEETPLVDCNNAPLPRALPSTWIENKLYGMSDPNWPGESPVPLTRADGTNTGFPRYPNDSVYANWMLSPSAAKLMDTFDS

**Q.** c1cc(-c2cnn3cc(-c4ccc(OCCN5CCCCC5)cc4)cnc23)ccn1 was tested. Which residual activity did it give?
**A.** 51%

**Q.** How did the residual activity turn out when COc1cc(OC)c(/C=C2\C(=O)Nc3ccccc32)c(OC)c1 was run?
**A.** 99%

**Q.** CCn1cnc2c(Nc3cccc(Cl)c3)nc(N[C@@H]3CCCC[C@@H]3N)nc21 was tested. Which residual activity did it give?
**A.** 61%

**Q.** How did the residual activity turn out when COC(=O)[C@@]1(O)C[C@H]2O[C@]1(C)n1c3ccccc3c3c4c(c5c6ccccc6n2c5c31)C(=O)NC4 was run?
**A.** 2%

**Q.** With O=C1NC(=O)c2c1c1c3ccccc3n3c1c1c2c2ccccc2n1C1CCC3O1 as the compound, how does the residual activity read?
**A.** 37%

**Q.** Which residual activity does the source give for O=C1Nc2ccc3ncsc3c2/C1=C/c1c[nH]cn1 here?
**A.** 9%

**Q.** O=[N+]([O-])/C=C/c1ccc2c(c1)OCO2 was tested. Which residual activity did it give?
**A.** 96%

**Q.** COc1ccc2c(c[n+](C)c3c4cc5c(cc4ccc23)OCO5)c1OC was tested. Which residual activity did it give?
**A.** 86%

**Q.** Which residual activity does the source give for O=C1c2ccccc2-c2nc3nnnn3nc21 here?
**A.** 105%

**Q.** How did the residual activity turn out when CC(C)(C)c1cc(C=C(C#N)C#N)cc(Br)c1O was run?
**A.** 101%

**Q.** With COc1cc2ncnc(Nc3ccc(OCc4ccccc4)cc3)c2cc1OC as the compound, how does the residual activity read?
**A.** 75%

**Q.** O=c1[nH]c2ccccc2n1C1CCN(Cc2ccc(-c3nc4cc5[nH]cnc5cc4nc3-c3ccccc3)cc2)CC1 was tested. Which residual activity did it give?
**A.** 99%

**Q.** With CC(C)[C@H](CO)Nc1nc(Nc2cccc(Cl)c2)c2ncn(C(C)C)c2n1 as the compound, how does the residual activity read?
**A.** 91%

**Q.** For CCc1nc(-c2ccc(OC)cc2)[nH]c1-c1ccncc1, which residual activity is on record?
**A.** 106%

Molecular target: Proto-oncogene tyrosine-protein kinase receptor Ret (Homo sapiens) (UniProt P07949)
Settings: at 10 µM

**Q.** With c1cc(-c2cnn3cc(-c4ccc(OCCN5CCCCC5)cc4)cnc23)ccn1 as the compound, how does the residual activity read?
**A.** 5%

**Q.** For COc1cc(OC)c(/C=C2\C(=O)Nc3ccccc32)c(OC)c1, which residual activity is on record?
**A.** 92%

**Q.** Which residual activity does the source give for CCn1cnc2c(Nc3cccc(Cl)c3)nc(N[C@@H]3CCCC[C@@H]3N)nc21 here?
**A.** 25%

**Q.** COC(=O)[C@@]1(O)C[C@H]2O[C@]1(C)n1c3ccccc3c3c4c(c5c6ccccc6n2c5c31)C(=O)NC4 was tested. Which residual activity did it give?
**A.** 1%

**Q.** For O=C1NC(=O)c2c1c1c3ccccc3n3c1c1c2c2ccccc2n1C1CCC3O1, which residual activity is on record?
**A.** 34%

**Q.** O=C1Nc2ccc3ncsc3c2/C1=C/c1c[nH]cn1 was tested. Which residual activity did it give?
**A.** 0%

**Q.** C[S+]([O-])c1ccc(-c2nc(-c3ccc(F)cc3)c(-c3ccncc3)[nH]2)cc1 (configuration not stated) was tested. Which residual activity did it give?
**A.** 46%

**Q.** How did the residual activity turn out when O=[N+]([O-])/C=C/c1ccc2c(c1)OCO2 was run?
**A.** 108%

**Q.** With O=C1c2ccccc2-c2nc3nnnn3nc21 as the compound, how does the residual activity read?
**A.** 114%

**Q.** How did the residual activity turn out when CC(C)(C)c1cc(C=C(C#N)C#N)cc(Br)c1O was run?
**A.** 108%

**Q.** Which residual activity does the source give for COc1cc2ncnc(Nc3ccc(OCc4ccccc4)cc3)c2cc1OC here?
**A.** 89%

**Q.** With O=c1[nH]c2ccccc2n1C1CCN(Cc2ccc(-c3nc4cc5[nH]cnc5cc4nc3-c3ccccc3)cc2)CC1 as the compound, how does the residual activity read?
**A.** 83%

**Q.** How did the residual activity turn out when CC(C)[C@H](CO)Nc1nc(Nc2cccc(Cl)c2)c2ncn(C(C)C)c2n1 was run?
**A.** 27%

**Q.** How did the residual activity turn out when CCc1nc(-c2ccc(OC)cc2)[nH]c1-c1ccncc1 was run?
**A.** 80%

Molecular target: Macrophage-stimulating protein receptor (Homo sapiens) (UniProt Q04912)
Settings: at 1 µM

Sequence of Macrophage-stimulating protein receptor (Homo sapiens) (Q04912 25-304 limits assumed): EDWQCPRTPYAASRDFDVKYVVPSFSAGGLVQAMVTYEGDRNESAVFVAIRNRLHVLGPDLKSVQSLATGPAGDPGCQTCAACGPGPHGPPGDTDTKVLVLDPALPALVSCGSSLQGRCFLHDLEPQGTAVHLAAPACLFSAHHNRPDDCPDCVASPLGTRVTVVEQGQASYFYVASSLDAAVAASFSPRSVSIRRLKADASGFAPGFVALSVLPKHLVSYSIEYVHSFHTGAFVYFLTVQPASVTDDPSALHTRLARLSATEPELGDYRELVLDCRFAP
Sequence of Macrophage-stimulating protein receptor (Homo sapiens) (Q04912 310-1400 limits assumed): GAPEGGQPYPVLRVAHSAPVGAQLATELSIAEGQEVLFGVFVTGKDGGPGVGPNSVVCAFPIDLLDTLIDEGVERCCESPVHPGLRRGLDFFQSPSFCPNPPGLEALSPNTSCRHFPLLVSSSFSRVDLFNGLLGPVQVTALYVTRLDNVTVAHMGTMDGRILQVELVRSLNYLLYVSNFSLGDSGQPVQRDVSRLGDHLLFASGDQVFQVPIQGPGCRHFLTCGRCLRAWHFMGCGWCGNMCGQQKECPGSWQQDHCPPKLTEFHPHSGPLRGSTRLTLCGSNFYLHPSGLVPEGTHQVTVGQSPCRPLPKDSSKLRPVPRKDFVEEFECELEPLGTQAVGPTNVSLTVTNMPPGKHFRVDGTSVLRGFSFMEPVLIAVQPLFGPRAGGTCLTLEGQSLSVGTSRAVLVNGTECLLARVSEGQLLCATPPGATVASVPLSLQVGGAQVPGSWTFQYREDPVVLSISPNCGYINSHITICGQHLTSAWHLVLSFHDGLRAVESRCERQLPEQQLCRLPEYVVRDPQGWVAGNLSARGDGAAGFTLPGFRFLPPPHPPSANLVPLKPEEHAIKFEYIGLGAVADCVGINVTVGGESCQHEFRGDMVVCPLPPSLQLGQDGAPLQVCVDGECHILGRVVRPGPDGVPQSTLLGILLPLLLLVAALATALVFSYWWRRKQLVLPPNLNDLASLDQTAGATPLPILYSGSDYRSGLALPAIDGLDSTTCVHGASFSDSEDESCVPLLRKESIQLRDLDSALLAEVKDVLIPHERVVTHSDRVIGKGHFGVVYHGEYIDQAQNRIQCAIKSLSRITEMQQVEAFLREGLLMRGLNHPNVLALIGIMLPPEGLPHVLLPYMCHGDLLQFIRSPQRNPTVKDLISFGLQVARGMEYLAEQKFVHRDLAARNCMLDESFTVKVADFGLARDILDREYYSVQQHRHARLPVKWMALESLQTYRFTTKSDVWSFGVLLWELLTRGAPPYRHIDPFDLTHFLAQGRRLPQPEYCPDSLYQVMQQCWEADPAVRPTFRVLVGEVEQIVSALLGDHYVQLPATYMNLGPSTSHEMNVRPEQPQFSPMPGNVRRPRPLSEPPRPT

**Q.** For c1cc(-c2cnn3cc(-c4ccc(OCCN5CCCCC5)cc4)cnc23)ccn1, which residual activity is on record?
**A.** 104%

**Q.** With COc1cc(OC)c(/C=C2\C(=O)Nc3ccccc32)c(OC)c1 as the compound, how does the residual activity read?
**A.** 77%

**Q.** With CCn1cnc2c(Nc3cccc(Cl)c3)nc(N[C@@H]3CCCC[C@@H]3N)nc21 as the compound, how does the residual activity read?
**A.** 85%

**Q.** With COC(=O)[C@@]1(O)C[C@H]2O[C@]1(C)n1c3ccccc3c3c4c(c5c6ccccc6n2c5c31)C(=O)NC4 as the compound, how does the residual activity read?
**A.** 33%

**Q.** For O=C1Nc2ccc3ncsc3c2/C1=C/c1c[nH]cn1, which residual activity is on record?
**A.** 60%

**Q.** For C[S+]([O-])c1ccc(-c2nc(-c3ccc(F)cc3)c(-c3ccncc3)[nH]2)cc1 (configuration not stated), which residual activity is on record?
**A.** 105%

**Q.** For O=[N+]([O-])/C=C/c1ccc2c(c1)OCO2, which residual activity is on record?
**A.** 100%

**Q.** For COc1ccc2c(c[n+](C)c3c4cc5c(cc4ccc23)OCO5)c1OC, which residual activity is on record?
**A.** 86%

**Q.** Which residual activity does the source give for N/C(=N\[N+](=O)[O-])N/N=C\c1ccc(-c2cccc([N+](=O)[O-])c2)o1 here?
**A.** 63%

**Q.** How did the residual activity turn out when COc1cc2ncnc(Nc3ccc(OCc4ccccc4)cc3)c2cc1OC was run?
**A.** 88%

**Q.** O=c1[nH]c2ccccc2n1C1CCN(Cc2ccc(-c3nc4cc5[nH]cnc5cc4nc3-c3ccccc3)cc2)CC1 was tested. Which residual activity did it give?
**A.** 103%

**Q.** How did the residual activity turn out when CC(C)[C@H](CO)Nc1nc(Nc2cccc(Cl)c2)c2ncn(C(C)C)c2n1 was run?
**A.** 92%
